HT1080 IDH1KD tx: kills HT-1080 cells with IDH1 knockdown. actives 2% (n = 360,000). HT-1080 IDH1 knockdown viability, ATP luminescence, 48 h. AID 686971. Potency, µM (top dose mostly 46.1 µM), hits mostly cytotoxic
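Using the IDH1-knockdown HT-1080 line run in the same batch and compound series as the NT line, viability after 48 h at 37 °C was determined by CellTiter-Glo luminescence and expressed as % activity.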
KB-3-1 cytotox: kills parental KB-3-1 adenocarcinoma cells. actives 1.4% (n = 400,000). Potency, µM (highest dose often 46.1 µM), hits mostly cytotoxic. KB-3-1 viability, CellTiter-Glo ATP luminescence, 72 h; further: nearly all actives have a fitted effect of over 60% in size
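Using CellTiter-Glo luminescence, growth of non-resistant KB-3-1 adenocarcinoma cells is assessed 72 h after pin-tool compound addition at 37 °C. Normalized responses across the concentration series yield fitted curves.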
HT1080-NT tox: kills 2HG-producing HT-1080-NT fibrosarcoma cells; HT-1080-NT fibrosarcoma viability, CellTiter-Glo ATP luminescence, 48 h; Potency, µM (top dose mostly 46.1 µM), actives largely listed as cytotoxic; actives 1.6% (n = 360,000);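 further: NT is the 2HG producing partner of a matched IDH1 knockdown line; nearly all actives have a fitted effect of over 55% in size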
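HT-1080-NT; 750 cells/well; 5% FBS RPMI; 48 h compound, 37 degrees C; CellTiter-Glo luminescence; curve fitting and curve-class assignment.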
MCF10A rerep: induces DNA re-replication in MCF 10a normal breast cells | MCF 10A DNA re-replication, Hoechst nuclear intensity, 48 h | Potency, µM (series often up to 46.1 µM), hits mostly activators | actives 2.9% (n = 350,000); further: nearly all actives have a fitted effect of over 50% in size
SW480 rerep: DNA re-replication induction in SW480 cells. SW480 DNA re-replication, Hoechst DNA content imaging, 48 h. Potency, µM (titrated, usually from 46.1 µM), actives largely listed as activators. actives 1.8% (n = 340,000). AID 624297; further: nearly all actives have a fitted effect of over 55% in size
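Compounds, transferred as 23 nL by pin tool, were incubated with cells for 48 hr; DNA content per nucleus was then quantified by Hoechst staining and fluorescence plate imaging.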
KB-V1 MDR tox: kills drug-selected multidrug resistant KB-V1 cells. KB-V1 MDR cells viability, CellTiter-Glo, 72 h. Potency, µM (highest dose often 46.1 µM), most hits filed as cytotoxic. actives 3.4% (n = 400,000). AID 1347076; further: nearly all actives have a fitted effect of over 60% in size
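Luminescent ATP read-out (CellTiter-Glo, 10 min) measures survival of drug-selected KB-V1 MDR cells after 72 h, 37 degrees C compound exposure. Medium: phenol-red-free DMEM, 10% FBS. Values from fitted concentration-response curves.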
Numbers stand for hits; - = inactive; ? = inconclusive; . = no result shown; ! = not confirmed by another sample; [ ] = another dose, or the depositor's remark. This is a sample that favours compounds with a hit; in the whole collection about 7.9% have one here. The call rests on the fitted dose curve; in most records, active means well fitted curve in the direction sought with a large enough effect; inconclusive means small, poorly fitted or top-dose-only effect, or another doubt; inactive means no such curve, though single readings can be large; an effect the other way counts as inactive or inconclusive.

SMILES | HT1080 IDH1KD tx | KB-3-1 cytotox | HT1080-NT tox | MCF10A rerep | SW480 rerep | KB-V1 MDR tox
COc1ccc(-n2nc([N+](=O)[O-])c(=NCc3cccnc3)n2O)cc1 | - | - | - | - | - | 20.6µM
O=C(O)c1ccc(COc2ccc3ccccc3c2/C=C2/NC(=O)N(Cc3ccc(F)cc3)C2=O)cc1 | ? | - | ? | 18µM | ? | -
COc1ccc(C(=O)Nc2ccc(NC(=O)c3cccs3)cc2)cc1[N+](=O)[O-] | - | ? | - | - | - | -
CCOc1ccc(C2C(C(=O)Nc3ccccc3)=C(C)Nc3nc(-c4ccccc4)nn32)cc1OC (configuration not stated) | . | - | . | . | . | -
Cc1ccc(CN(Cc2cccn2-c2nnc(N3CCCC3=O)s2)C(=O)Nc2cc(C)cc(C)c2)cc1 | . | - | . | . | . | -
O=C(CCl)NN1C(=O)NC(c2ccccc2)(c2ccccc2)C1=O | 16µM | ? | ? | ? | ? | -
CCn1c(SCc2ccccc2Cl)nc(=O)c2c(C(=O)OC)cc(C3CC3)nc21 | . | - | . | . | . | -
Cc1ccc(NC(=O)CSc2nnc(-c3cnccn3)n2Cc2ccco2)cc1 | - | - | - | - | - | 7.3µM
CN1CCN(NC(=O)c2cc(-c3cccc(Cl)c3)nc3ccccc23)CC1 | ? | - | 16.4µM | - | - | -
COc1ccc(C2=NNC(=O)CC2)cc1 | - | - | - | - | ? | ?
CC(C)Cn1c(-c2cccc(Br)c2)nc2ccccc21 | . | - | . | . | . | -
Cc1cc(NS(=O)(=O)c2ccc(NC(=S)NC(=O)c3cccnc3)cc2)no1 | - | - | - | - | 3.3µM | -
Cc1ccc(-c2noc(CCC(=O)N3CCN(c4cc(C)ccc4C)CC3)n2)cc1 | - | - | - | 21µM | - | -
CCc1ccc(NC(=O)CSc2ccc(-c3ccccn3)nn2)cc1 | - | ? | ? | 11.6µM | - | -
CCOc1cccc(C2C=C(c3ccc4c(c3)OCO4)NC(c3ccc(F)cc3)N2)c1O (configuration not stated) | . | - | . | . | . | -
CCc1cccc(CC)c1NC(=O)Cn1nnc2sc(-c3ccccc3)cc2c1=O | . | - | . | . | . | -
CCN(CC)S(=O)(=O)c1cccc(C(=O)/C=C2/N(C)c3ccccc3C2(C)C)c1 | - | - | - | 18µM | 21µM | -
COc1ccc(-n2c(=O)c3c4c(sc3n(Cc3ccc(C(C)(C)C)cc3)c2=O)CCC4)c(OC)c1 | . | - | . | . | . | -
CCCn1c(=N)n(CC(O)COc2ccc(C)cc2)c2ccccc21 (configuration not stated) | 16.4µM | - | 16.4µM | - | ? | ?
COc1cc(C2c3c(-c4cc(C)ccc4O)n[nH]c3C(=O)N2CCCO)ccc1OCCC(C)C (configuration not stated) | . | - | . | . | . | -
N#Cc1ccc(CN2CCN(CC(=O)NCCc3ccc(Cl)cc3Cl)CC2)cc1 | ? | - | ? | ? | ? | 18µM
Cc1ccc2nc(Nc3nc(CSc4nnc(C)s4)cc(=O)[nH]3)nc(C)c2c1 | - | ? | - | - | ? | 23.1µM
c1nc(NCc2ccc3c(c2)OCO3)c2cc(-c3ccc4c(c3)OCCO4)ccc2n1 | . | - | . | 9.2µM | -[9.22 µM] | -
CC(C)(C)C(=O)Nc1nc2cc3c(cc2s1)OCO3 | - | - | ? | - | 3.3µM | -
O=C(Nc1ccc(NC(=O)c2ccc([N+](=O)[O-])o2)cc1Cl)c1ccco1 | ? | 18µM | - | 9.2µM | 2.1µM | -
SMILES | HT1080 IDH1KD tx | KB-3-1 cytotox | HT1080-NT tox | MCF10A rerep | SW480 rerep | KB-V1 MDR tox
Cc1ccc(-n2c(C)cc(/C=c3/sc4nc5ccccc5n4c3=O)c2C)cc1 | - | - | - | 9.2µM | -[9.22 µM] | -
COc1cccc(C2=NOC(C(=O)Nc3cccc(C(C)=O)c3)C2)c1OC (configuration not stated) | - | - | - | - | - | -
O=c1c2ccccc2n(Cc2c(F)cccc2Cl)c(=O)n1CCc1ccccc1 | . | - | . | . | . | -
COc1ccc(NC(=O)CSc2nc(-c3ccco3)cc(C(F)(F)F)n2)c(OC)c1 | . | - | . | . | . | -
O=C(Nc1ccc(S(=O)(=O)N2CCCCC2c2cccnc2)cc1)c1ccc(Br)cc1 (configuration not stated) | . | ? | . | . | . | 11.6µM
CCOCc1c(C(=O)NC2=Nc3ccccc3NC(CC)=C2C(=O)OCC)oc2ccccc12 | ? | ? | ? | 10µM | 21µM | ?
Cc1nc(-c2ccc(S(=O)(=O)N3CCN(c4ccccc4F)CC3)cc2)co1 | . | - | . | . | . | ?
CCC(=O)Nc1ccc(CC)cc1-c1nc2ccccc2n(CC(=O)c2ccc(OC)cc2)c1=O | . | - | . | . | . | -
CN1CCc2c(sc(NC(=O)CS(=O)(=O)c3ccccc3)c2C(N)=O)C1 | - | - | - | - | - | -
CCOC(=O)C1=C(C)Nc2sc(C(=O)c3ccc(F)cc3)c(N)c2C1c1ccc(C(=O)OC)cc1 (configuration not stated) | - | - | - | 2.6µM | 16µM | -
CCC(=O)Nc1cccc(C(=O)/C=C/c2cc(Br)ccc2OC)c1 | 8.2µM | - | 8.2µM | 2.9µM | 3.7µM | 18µM
CCOC(=O)c1[nH]c2ccc(OC)cc2c1NC(=S)N1CCN(c2cccc(C)c2C)CC1 | ? | - | ? | 15µM | ? | -
CCOc1ccccc1NC(=O)C1=C(C)Nc2ncnn2C1c1sccc1C (configuration not stated) | . | - | . | . | . | ?
Cc1nc(N)nc(Nc2ccc(Cl)cc2)c1Br | ? | ? | ? | - | - | 21µM
O=C(CCc1ccccc1)OCCN1CCOCC1 | - | - | - | - | - | -
N=c1c(C(=O)NCC2CCCO2)cc2c(=O)n3ccccc3nc2n1Cc1ccc(F)cc1 (configuration not stated) | - | - | - | 9.2µM | 18µM | -
COc1ccccc1CNc1nc2cc(-c3ccccc3C)sc2c(=O)n1C | ? | - | ? | . | . | -
CN(Cc1cccc2cnccc12)C(=O)CCc1nnc(CCc2ccccc2)o1 | - | - | - | - | - | ?
COc1ccc(C2c3ccc4ccccc4c3Oc3ncn(CCO)c(=N)c32)cc1 (configuration not stated) | 12µM | - | ? | ? | ? | -
COc1ccc(C(=O)NCCNc2nc3c(C)cccc3cc2C#N)cc1 | - | - | - | 18.4µM | - | -
